The nature of assay [1]: qHTS assay to identify aromatase inhibitors - cell viability counter screen (AID 743084).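 Further: cells stimulated with testosterone during compound exposure; nearly all actives have a fitted effect of over 55% in size.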 Further: potency means the concentration at half of the fitted maximal effect.
A short description of assay [2]: qHTS assay to identify small molecule that activate the aryl hydrocarbon receptor (AhR) signaling pathway - cell viability counter screen (AID 743086). Further: nearly all actives have a fitted effect of over 45% in size. Further: potency means the concentration at half of the fitted maximal effect. Summed up:
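HepG2-AhR-luc (HG2L7.5c1) cells, 4000/well, were preincubated 5 h at 37C, exposed to compound in qHTS format for 24 hr at 37C, then given CellTiter-Fluor for 30 min; viability was read as fluorescence in the reporter wells.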
For orientation: Quantitative high-throughput screening tests each substance at several concentrations.

The nature of assay [3]: qHTS assay to identify small molecule antagonists of the peroxisome proliferator-activated receptor gamma (PPARg) signaling pathway - cell viability counter screen (AID 743194). Further: nearly all actives have a fitted effect of over 55% in size. Further: potency means the concentration at half of the fitted maximal effect. Conditions: Potency: co-treated with 50 nM rosiglitazone. The method, boiled down: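 PPARg-UAS-bla HEK293H cells were plated, rested 5 h at 37 C, then treated with compounds plus rosiglitazone (50 nM final) for 17 h at 37 C; viability was then read by CellTiter-Glo luminescence after 30 min at room temperature.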

Assay [4] in a line: qHTS assay for small molecule agonists of the antioxidant response element (ARE) signaling pathway - cell viability counter screen (AID 743203; calls by dose curve; further: nearly all actives have a fitted effect of over 55% in size; further: potency means the concentration at half of the fitted maximal effect). Summed up:
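Compounds in DMSO were pinned onto ARE-bla HepG2 cells plated 5 hrs earlier at 2,000 cells/well. Sixteen hours later at 37C/5% CO2, CellTiter-Glo was added and luminescence measured after 30 min at room temperature.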

A short description of assay [5]: qHTS assay to identify small molecule agonists of the peroxisome proliferator-activated receptor delta (PPARd) signaling pathway - cell viability counter screen (AID 743211). Further: nearly all actives have a fitted effect of over 55% in size. Further: potency means the concentration at half of the fitted maximal effect. The method, boiled down: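 Multiplexed format: after the 2 h room-temperature LiveBLAzer B/G FRET step, CellTiter-Glo was added to the same wells. Luminescence after 30 min gave cell viability; compound exposure was 17 h at 37C.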

Assay [6] can be described thus: qHTS assay to identify small molecule antagonists of the peroxisome proliferator-activated receptor delta (PPARd) signaling pathway - cell viability counter screen (AID 743213). Further: nearly all actives have a fitted effect of over 50% in size. Further: potency means the concentration at half of the fitted maximal effect. The method, boiled down: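 In this counter screen, HEK293H cells carrying a UAS-beta-lactamase reporter are co-treated with test compounds and 300 nM L165041 (final) for 17 h at 37 C; cell viability is quantified by CellTiter-Glo luminescence.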

Assay [7] has as its target Peroxisome proliferator-activated receptor delta (Homo sapiens) (UniProt Q03181). As to the kind of experiment: qHTS assay to identify small molecule antagonists of the peroxisome proliferator-activated receptor delta (PPARd) signaling pathway (AID 743215; active means well fitted inhibition curve with a large enough effect in the signal ratio in the repeat runs, not every such curve was filed as active; the % refers to the signal ratio;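 further: cells stimulated with agonist L165041 at 300 nM final during compound exposure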; further: potency means the concentration at half of the fitted maximal effect). The method, boiled down: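 With L165041 present at 300 nM final, compounds were incubated 17 h at 37 C on PPARd UAS-bla HEK293H cells. A FRET-based beta-lactamase substrate was then applied for 2 h at room temperature and fluorescence intensity recorded.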

Assay [8] is described as follows: qHTS assay to identify small molecule agonists of the farnesoid-X-receptor (FXR) signaling pathway - cell viability counter screen (AID 743218). Further: nearly all actives have a fitted effect of over 45% in size. Further: potency means the concentration at half of the fitted maximal effect. Summed up: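 After 16 h at 37 C with test compounds, FXR-bla HEK 293T cells were given LiveBLAzer B/G substrate for 2 h at RT and then CellTiter-Glo; luminescence was taken after 30 min.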
The nature of assay [9]: qHTS assay for small molecule agonists of the antioxidant response element (ARE) signaling pathway (AID 743202; active means well fitted activation curve with a large enough effect in the signal ratio in the repeat runs, not every such curve was filed as active; the % refers to the signal ratio; further: potency means the concentration at half of the fitted maximal effect). Summed up:
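Read-out: LiveBLAzer B/G FRET substrate fluorescence after 2 h at room temperature, following 16 h compound treatment at 37 C of HepG2 cells carrying an ARE-driven beta-lactamase reporter.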

The nature of assay [10]: qHTS assay for small molecule activators of the heat shock response signaling pathway - cell viability counter screen (AID 743209). Further: nearly all actives have a fitted effect of over 50% in size. The method, boiled down:
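Counter screen for cytotoxicity in HeLa HSE-bla reporter cells. Treatment was 5 h at 37 C; viability was detected by luminescent ATP assay (CellTiter-Glo) in the same wells as the beta-lactamase read.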

Assay [11] is described as follows: qHTS assay for small molecule activators of the heat shock response signaling pathway (AID 743210; active means well fitted activation curve with a large enough effect in the signal ratio in the repeat runs, with a control signal flat, not every such curve was filed as active; the % refers to the signal ratio; further: series mostly up to about 63 µM). The method, boiled down: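 HSE-bla HeLa cells (beta-lactamase reporter under heat shock response elements) were exposed to compounds for 5 h at 37 C, then loaded with LiveBLAzer B/G FRET substrate for 2.5 h at room temperature before fluorescence reading.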
The target in assay [12] is Peroxisome proliferator-activated receptor delta (Homo sapiens) (UniProt Q03181). As to the kind of experiment: qHTS assay to identify small molecule agonists of the peroxisome proliferator-activated receptor delta (PPARd) signaling pathway (AID 743212; calls by dose curve). The method, boiled down: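 GeneBLAzer PPARd UAS-bla HEK293H cells (beta-lactamase reporter under UAS control), plated and rested 5 h at 37 C, then exposed to compounds in DMSO at 37 C; LiveBLAzer B/G FRET substrate added, 2 h room temperature, fluorescence read.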

In assay [13] the target is Bile acid receptor (Homo sapiens) (UniProt Q96RI1). The assay is described as follows: qHTS assay to identify small molecule antagonists of the farnesoid-X-receptor (FXR) signaling pathway (AID 743217; active means well fitted inhibition curve with a large enough effect in the signal ratio in the repeat runs, not every such curve was filed as active; the % refers to the signal ratio). The method, boiled down:
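In this cell-based antagonist screen, inhibition of CDCA-driven (50 uM final) UAS-beta-lactamase expression in HEK 293T cells was measured by FRET fluorescence following 16 h compound exposure at 37 °C.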

The target is the same in assay [14]. The assay is described as follows: qHTS assay to identify small molecule agonists of the farnesoid-X-receptor (FXR) signaling pathway (AID 743220; active means well fitted activation curve with a large enough effect in the signal ratio in the repeat runs, not every such curve was filed as active; the % refers to the signal ratio). Summed up: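 Beta-lactamase reporter under UAS control in GeneBLAzer FXR HEK 293T cells (5000/well) measured with LiveBLAzer FRET substrate after 2 h at room temperature. Compound exposure lasted 16 h at 37C.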
The nature of assay [15]: qHTS assay to identify small molecule antagonists of the farnesoid-X-receptor (FXR) signaling pathway - cell viability counter screen (AID 743221; active means well fitted cell-killing curve with a large enough effect in the repeat runs, not every such curve was filed as active; further: nearly all actives have a fitted effect of over 50% in size; further: potency means the concentration at half of the fitted maximal effect). Summed up:
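CellTiter-Glo, 30 min RT, luminescence; same wells as the LiveBLAzer FRET read. Cells: FXR-UAS-bla HEK 293T. Treatment: compound with chenodeoxycholic acid 50 uM final, 16 h at 37 C.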

Assay [16] addresses Vitamin D3 receptor (Homo sapiens) (UniProt P11473). The assay is described as follows: qHTS assay to identify small molecule agonists of the vitamin D receptor (VDR) signaling pathway (AID 743222; calls by dose curve). The method, boiled down: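 VDR-bla cells were seeded, left 4 h, treated with compounds in DMSO for 16 h, incubated 2 h at RT with B/G FRET substrate, and read for fluorescence.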

For assay [17] the target is unchanged. The assay is described as follows: qHTS assay to identify small molecule antagonists of the vitamin D receptor (VDR) signaling pathway (AID 743223; active means well fitted inhibition curve with a large enough effect in the signal ratio in the repeat runs, not every such curve was filed as active; the % refers to the signal ratio). Summed up: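 After VDR-bla cells are plated and left 4 h at 37C, DMSO-dissolved compounds and 3 nM (final) calcitriol agonist are added. Incubation continues 16 h at 37C; FRET beta-lactamase substrate then develops 2 h at room temperature.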

Assay [18] concerns the target Aryl hydrocarbon receptor (Homo sapiens) (UniProt P35869). The assay is described as follows: qHTS assay to identify small molecule that activate the aryl hydrocarbon receptor (AhR) signaling pathway (AID 743085).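 Further: HG2L7.5c1 human HepG2 liver cells with stably integrated DRE-driven firefly reporter; series mostly up to about 70 µM; nearly all actives have a fitted effect of over 15% in size.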 The method, boiled down: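 Reporter assay in engineered HepG2 line HG2L7.5c1, whose plasmid carries twenty dioxin responsive elements upstream of firefly luciferase. Treatment lasted 24 h at 37C; ONE-Glo luminescence gauged induction.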

In assay [19] the target is Peroxisome proliferator-activated receptor gamma (Homo sapiens) (UniProt P37231). The assay is described as follows: qHTS assay to identify small molecule agonists of the peroxisome proliferator-activated receptor gamma (PPARg) signaling pathway (AID 743094; active means well fitted activation curve with a large enough effect in the signal ratio in the repeat runs, not every such curve was filed as active; the % refers to the signal ratio). The method, boiled down: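 Following 5 h plating at 37C, PPARg-bla HEK293H cells receive compound or DMSO for 17 h; fluorescence intensity is recorded after LiveBLAzer B/G loading for 1 h at room temperature.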

Assay [20] shares this target. The assay is described as follows: qHTS assay to identify small molecule antagonists of the peroxisome proliferator-activated receptor gamma (PPARg) signaling pathway (AID 743191; calls by dose curve; further: nearly all actives have a fitted effect of over 30% in size; further: potency means the concentration at half of the fitted maximal effect). The method, boiled down: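 GeneBLAzer PPARg UAS-bla HEK293H cells carrying a UAS-driven beta-lactamase reporter were plated at 3000 cells/well, preincubated 5 h at 37C, then given compound for 17 h at 37C; LiveBLAzer B/G FRET substrate was read after 1 h at room temperature.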

Molecules are shown by their SMILES. Records with an inconclusive call do not appear. Activity calls are given as the source filed them. Unless noted, the call rests on the fitted dose curve; in most records, active means well fitted curve in the direction sought with a large enough effect in the repeat runs; inconclusive means weak or mixed curves; inactive means no such curve, though single readings can be large; an effect the other way counts as inactive or inconclusive.

Aryl hydrocarbon receptor (Homo sapiens), sequence (P35869 whole entry, looked up): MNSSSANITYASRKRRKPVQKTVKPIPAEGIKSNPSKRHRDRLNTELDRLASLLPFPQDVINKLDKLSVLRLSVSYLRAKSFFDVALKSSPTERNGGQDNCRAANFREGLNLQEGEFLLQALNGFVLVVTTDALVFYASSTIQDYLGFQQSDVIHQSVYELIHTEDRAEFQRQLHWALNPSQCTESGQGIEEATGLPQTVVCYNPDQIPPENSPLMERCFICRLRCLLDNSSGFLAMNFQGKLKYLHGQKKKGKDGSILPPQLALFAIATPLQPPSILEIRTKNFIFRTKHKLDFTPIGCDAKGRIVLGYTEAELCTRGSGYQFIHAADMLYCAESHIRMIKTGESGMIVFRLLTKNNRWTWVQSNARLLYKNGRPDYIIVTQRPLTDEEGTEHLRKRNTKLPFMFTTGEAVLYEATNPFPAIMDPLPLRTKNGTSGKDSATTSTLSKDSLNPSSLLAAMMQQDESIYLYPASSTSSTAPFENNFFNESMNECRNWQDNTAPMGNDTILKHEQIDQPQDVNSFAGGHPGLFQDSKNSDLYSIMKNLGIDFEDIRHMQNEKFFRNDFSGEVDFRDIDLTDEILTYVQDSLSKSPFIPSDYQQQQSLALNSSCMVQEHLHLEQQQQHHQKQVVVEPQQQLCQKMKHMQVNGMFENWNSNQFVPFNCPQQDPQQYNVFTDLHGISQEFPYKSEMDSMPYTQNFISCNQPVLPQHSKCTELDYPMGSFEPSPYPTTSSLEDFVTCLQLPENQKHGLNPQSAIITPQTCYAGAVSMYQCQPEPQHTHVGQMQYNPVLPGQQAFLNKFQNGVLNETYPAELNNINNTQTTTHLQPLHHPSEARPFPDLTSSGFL
Bile acid receptor (Homo sapiens), sequence (Q96RI1 whole entry, looked up): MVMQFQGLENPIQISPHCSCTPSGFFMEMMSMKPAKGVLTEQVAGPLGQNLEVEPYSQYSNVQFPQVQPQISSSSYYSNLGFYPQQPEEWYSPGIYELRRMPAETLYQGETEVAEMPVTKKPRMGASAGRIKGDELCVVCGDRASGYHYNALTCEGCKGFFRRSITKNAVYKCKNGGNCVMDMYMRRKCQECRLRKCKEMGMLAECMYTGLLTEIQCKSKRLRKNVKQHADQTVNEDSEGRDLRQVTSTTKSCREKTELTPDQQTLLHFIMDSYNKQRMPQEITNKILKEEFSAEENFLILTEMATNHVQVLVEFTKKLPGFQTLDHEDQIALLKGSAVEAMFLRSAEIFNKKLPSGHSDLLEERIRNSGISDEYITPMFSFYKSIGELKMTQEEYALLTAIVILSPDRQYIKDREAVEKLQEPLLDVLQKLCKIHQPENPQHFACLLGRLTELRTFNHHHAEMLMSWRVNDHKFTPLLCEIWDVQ
Peroxisome proliferator-activated receptor delta (Homo sapiens), sequence (Q03181 whole entry, looked up): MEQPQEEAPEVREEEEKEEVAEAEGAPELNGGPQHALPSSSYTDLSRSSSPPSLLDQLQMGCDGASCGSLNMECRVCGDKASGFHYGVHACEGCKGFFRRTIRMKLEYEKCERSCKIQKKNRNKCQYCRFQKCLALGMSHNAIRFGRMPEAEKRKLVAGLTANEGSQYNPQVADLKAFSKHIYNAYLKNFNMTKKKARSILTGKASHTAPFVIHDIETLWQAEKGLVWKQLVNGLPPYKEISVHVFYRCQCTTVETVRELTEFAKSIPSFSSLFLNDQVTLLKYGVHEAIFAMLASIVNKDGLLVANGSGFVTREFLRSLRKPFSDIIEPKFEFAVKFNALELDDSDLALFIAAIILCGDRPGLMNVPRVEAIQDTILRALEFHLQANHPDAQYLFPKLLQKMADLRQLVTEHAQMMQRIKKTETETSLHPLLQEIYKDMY
Vitamin D3 receptor (Homo sapiens), sequence (P11473 whole entry, looked up): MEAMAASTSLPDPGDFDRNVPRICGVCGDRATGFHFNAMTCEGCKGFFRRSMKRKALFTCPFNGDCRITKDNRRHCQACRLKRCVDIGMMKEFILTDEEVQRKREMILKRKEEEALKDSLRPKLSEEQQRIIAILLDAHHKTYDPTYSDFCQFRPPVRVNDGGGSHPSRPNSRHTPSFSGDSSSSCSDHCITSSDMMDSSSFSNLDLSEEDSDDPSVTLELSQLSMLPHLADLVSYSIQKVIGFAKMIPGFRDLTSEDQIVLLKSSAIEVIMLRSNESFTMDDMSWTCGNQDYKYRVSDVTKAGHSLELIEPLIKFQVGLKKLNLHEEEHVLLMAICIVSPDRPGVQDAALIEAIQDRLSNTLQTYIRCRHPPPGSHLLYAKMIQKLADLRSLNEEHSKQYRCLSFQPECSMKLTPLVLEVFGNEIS
Peroxisome proliferator-activated receptor gamma (Homo sapiens), sequence (P37231 whole entry, looked up): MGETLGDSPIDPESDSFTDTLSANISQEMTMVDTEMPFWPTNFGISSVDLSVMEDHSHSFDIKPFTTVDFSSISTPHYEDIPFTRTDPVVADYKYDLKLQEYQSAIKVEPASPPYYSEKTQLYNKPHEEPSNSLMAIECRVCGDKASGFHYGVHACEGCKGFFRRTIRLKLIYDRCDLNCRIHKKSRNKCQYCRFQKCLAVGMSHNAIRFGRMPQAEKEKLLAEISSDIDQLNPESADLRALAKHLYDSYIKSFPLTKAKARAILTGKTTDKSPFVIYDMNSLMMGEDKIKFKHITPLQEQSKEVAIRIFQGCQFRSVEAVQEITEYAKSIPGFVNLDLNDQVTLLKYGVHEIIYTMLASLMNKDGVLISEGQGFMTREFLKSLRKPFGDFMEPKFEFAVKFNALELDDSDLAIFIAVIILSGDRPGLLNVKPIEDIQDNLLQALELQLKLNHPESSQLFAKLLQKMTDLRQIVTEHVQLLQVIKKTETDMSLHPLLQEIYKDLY

For `IC(I)=C(I)I`, the Potency in assay [1] is 15.4 µM (active); in assay [2], 43.3 µM (active); in assay [3] it was 9.77 µM (active); in [4] it was 6.11 µM (active); in assay [5], 9.77 µM (active); in assay [6] it was 12.3 µM (active). The figures for the Potency in [7] and in assay [8] were 15.5 µM (active) and 12.3 µM (active), respectively.
As to `Sc1ccccc1Cl`, the Potency result in [3], in assay [9], in [4], in assay [10], in assay [5] and in [6] was “inactive” throughout. For the same compound, the Potency entry in assay [7], in [13], in assay [8] and in [15] was “inactive” in each case. Besides, the call in assay [11], in assay [12], in [14], in assay [16] and in assay [17] was inactive.
Consider `CO/N=C(/C(=O)OC)c1ccccc1COc1ccccc1C`, for which the Potency entry in assay [18], in [2], in assay [4], in assay [10], in assay [6] and in [8] was “inactive” each time. For the same compound, in assay [15], the Potency entry is “inactive”. In addition, the Potency in assay [9] was 19.3 µM (active). The compound was classed as inactive in [11], in assay [14], in assay [16] and in assay [17].
`Cc1ccc(-c2c(Cl)nc(C#N)n2S(=O)(=O)N(C)C)cc1`: the Potency entry in [18], in [2], in [19], in assay [10], in assay [8] and in [15] was “inactive” throughout.
As for `C=CC(=O)OCCCCO`, the Potency entry in assay [2], in [19], in assay [20], in assay [3], in assay [4] and in assay [5] was “inactive” in each case. In addition, the Potency entry in [6], in [7], in assay [13], in assay [8] and in assay [15] was “inactive” throughout. Further, the Potency in assay [9] is 3.86 µM (active). Moreover, in assay [14], the compound was called inactive.
Regarding `CCC(C)(NC(=O)c1cc(Cl)c(C)c(Cl)c1)C(=O)CCl` (configuration not stated), the Potency entry in [18] is “inactive”. The Potency is 39.1 µM (active) in assay [3], 21.8 µM (active) in assay [4], 49.3 µM (active) in assay [5] and 55.3 µM (active) in assay [15].
For `Cl/C=C\C[N+]12CN3CN(CN(C3)C1)C2`, the Potency result in assay [18], in assay [2], in assay [4], in assay [10], in assay [5] and in [6] was “inactive” each time. Moreover, the Potency entry in [13], in assay [8] and in [15] was “inactive” each time. Further, the compound was classed as inactive in assay [11], in assay [14], in assay [16] and in [17].
With `CC(C)O.CC(C)O.OCCN(CCO)CCO.OCCN(CCO)CCO.[Ti]`, the Potency entry in assay [2], in assay [3], in assay [4], in [10], in assay [5] and in assay [6] was “inactive” each time. Moreover, the Potency entry in assay [8] and in assay [15] was “inactive” each time.
On to `C[C@@H]1CC[C@H]2[C@@H](C)C(=O)O[C@@H]3O[C@@]4(C)CC[C@@H]1[C@]32OO4`, for which the Potency result in [18], in assay [3], in [4], in assay [10], in assay [5] and in assay [6] was “inactive” each time. For the same compound, the Potency result in assay [13], in [8] and in assay [15] was “inactive” in each case. Also, the compound was called inactive in assay [11] and in assay [14].
On to `CC(C)N(C(=O)COc1nnc(C(F)(F)F)s1)c1ccc(F)cc1`, for which the Potency result in assay [1], in [19], in assay [3], in assay [4], in assay [8] and in assay [15] was “inactive” each time. For the same compound, the Potency in assay [20] was 7.76 µM (active). Besides, the compound was classed as inactive in assay [12] and in assay [14].
`NCCCNCCCN`: the Potency result in assay [18] and in assay [4] was “inactive” throughout. Also, the call in [11] was inactive. Moreover, in [6], the Potency is 49.7 µM (active).
With `CC(=O)c1cc2c(cc1C)C(C)(C)C(C)CC2(C)C` (configuration not stated), the Potency result in assay [2], in [19], in [4], in [6], in [7] and in [8] was “inactive” each time. The Potency entry in assay [15] was “inactive”. In addition, the call in assay [11], in assay [12], in [14] and in assay [17] was inactive.
For the compound `C[C@]12CC[C@H]3[C@@H](CCC4=CC(=O)CC[C@@H]43)[C@@H]1CC[C@@H]2OC(=O)CCC1CCCCC1`, the Potency entry in assay [3], in assay [4], in assay [10], in assay [5], in assay [6] and in [7] was “inactive” each time. In addition, the Potency entry in assay [8] and in assay [15] was “inactive” each time. Further, the call in [11], in assay [12], in assay [16] and in [17] was inactive.

(Values after PubChem BioAssay (Tox21).)
